According to publication PMC8384837, “Expanding the binding specificity for RNA recognition by a PUF domain”:
Positions count from the first letter of the chain named.

Legend:
Test in all cases: yeast three-hybrid, YBZ-1, SC-Leu-His + 0.5 mM 3-AT, 4 days
Details in all cases: tags: N-Gal4 AD-HA kept; label: inside an RPR1-promoter hybrid RNA with tandem MS2 sites; ssRNA
PUM1 PUF domain R3-WWV = PUM1 PUF domain R3-WWV (Homo sapiens, UniProt Q14671 828-1176, C935W;R936W;Q939V)
How it was run: (§1)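 Pumilio-1 PUF domain libraries, randomized at the three base-contacting residues of each repeat, were co-expressed with matching RNA elements from a centromeric plasmid in strain YBZ-1, which carries a LexA–MS2 coat fusion and a HIS3 reporter. Transformants grew for four days on SC-Leu (input) or on SC-Leu-His + 0.5 mM 3-AT (selection), and the repeat regions were PCR-amplified and Illumina-sequenced. The interaction score is the log change in variant frequency from input to selection. That logarithm is base 2, with a pseudocount of 1 where a variant was absent.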

PUM1 PUF domain R3-YWG = PUM1 PUF domain R3-YWG (Homo sapiens, UniProt Q14671 828-1176, C935Y;R936W;Q939G)
How it was run: as §1

PUM1 PUF domain R3-LFM = PUM1 PUF domain R3-LFM (Homo sapiens, UniProt Q14671 828-1176, C935L;R936F;Q939M)
How it was run: as §1

PUM1 PUF domain R1-YPR = PUM1 PUF domain R1-YPR (Homo sapiens, UniProt Q14671 828-1176, S863Y;R864P;Q867R)
How it was run: as §1

PUM1 PUF domain R2-RRQ = PUM1 PUF domain R2-RRQ (Homo sapiens, UniProt Q14671 828-1176, N899R;Y900R)
How it was run: as §1

PUM1 PUF domain R7-RVQ = PUM1 PUF domain R7-RVQ (Homo sapiens, UniProt Q14671 828-1176, S1079R;N1080V;E1083Q)
How it was run: as §1

PUM1 PUF domain R5-GRG = PUM1 PUF domain R5-GRG (Homo sapiens, UniProt Q14671 828-1176, C1007G;Q1011G)
How it was run: as §1

PUM1 PUF domain R5-DGA = PUM1 PUF domain R5-DGA (Homo sapiens, UniProt Q14671 828-1176, C1007D;R1008G;Q1011A)
How it was run: as §1

PUM1 PUF domain R5-HLK = PUM1 PUF domain R5-HLK (Homo sapiens, UniProt Q14671 828-1176, C1007H;R1008L;Q1011K)
How it was run: as §1

PUM1 PUF domain R5-RAA = PUM1 PUF domain R5-RAA (Homo sapiens, UniProt Q14671 828-1176, C1007R;R1008A;Q1011A)
How it was run: as §1

PUM1 PUF domain R6-MYR = target: T1, PUM1 PUF domain R6-MYR (Homo sapiens, UniProt Q14671 828-1176, N1043M;Q1047R)
T1 sequence: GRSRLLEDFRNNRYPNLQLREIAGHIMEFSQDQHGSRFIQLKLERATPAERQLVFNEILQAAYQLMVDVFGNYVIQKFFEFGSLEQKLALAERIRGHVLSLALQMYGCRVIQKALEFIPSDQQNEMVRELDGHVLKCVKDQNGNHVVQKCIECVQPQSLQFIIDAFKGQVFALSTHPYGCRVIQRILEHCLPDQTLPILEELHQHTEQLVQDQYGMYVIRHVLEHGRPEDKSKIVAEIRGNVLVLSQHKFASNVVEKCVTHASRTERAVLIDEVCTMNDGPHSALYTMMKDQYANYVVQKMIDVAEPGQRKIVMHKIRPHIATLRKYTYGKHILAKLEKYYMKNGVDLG
How it was run: as §1

PUM1 PUF domain R7-RCG = PUM1 PUF domain R7-RCG (Homo sapiens, UniProt Q14671 828-1176, S1079R;N1080C;E1083G)
How it was run: as §1

PUM1 PUF domain R6-SYA = target: T2, PUM1 PUF domain R6-SYA (Homo sapiens, UniProt Q14671 828-1176, N1043S;Q1047A)
T2 sequence: T1 sequence with M216S, R220A
How it was run: as §1

PUM1 PUF domain R8-SWS = PUM1 PUF domain R8-SWS (Homo sapiens, UniProt Q14671 828-1176, N1122S;Y1123W;Q1126S)
How it was run: as §1

PUM1 PUF domain R3-VRT = PUM1 PUF domain R3-VRT (Homo sapiens, UniProt Q14671 828-1176, C935V;Q939T)
How it was run: as §1

PUM1 PUF domain R3-FWA = PUM1 PUF domain R3-FWA (Homo sapiens, UniProt Q14671 828-1176, C935F;R936W;Q939A)
How it was run: as §1

PUM1 PUF domain R3-KRG = PUM1 PUF domain R3-KRG (Homo sapiens, UniProt Q14671 828-1176, C935K;Q939G)
How it was run: as §1

PUM1 PUF domain R4-CYG = PUM1 PUF domain R4-CYG (Homo sapiens, UniProt Q14671 828-1176, N971C;H972Y;Q975G)
How it was run: as §1

PUM1 PUF domain R5-FRY = PUM1 PUF domain R5-FRY (Homo sapiens, UniProt Q14671 828-1176, C1007F;Q1011Y)
How it was run: as §1

PUM1 PUF domain R5-FHE = PUM1 PUF domain R5-FHE (Homo sapiens, UniProt Q14671 828-1176, C1007F;R1008H;Q1011E)
How it was run: as §1

Sequence of PUM1 PUF domain R5-FRY (Q14671 828-1176 C1007F/Q1011Y): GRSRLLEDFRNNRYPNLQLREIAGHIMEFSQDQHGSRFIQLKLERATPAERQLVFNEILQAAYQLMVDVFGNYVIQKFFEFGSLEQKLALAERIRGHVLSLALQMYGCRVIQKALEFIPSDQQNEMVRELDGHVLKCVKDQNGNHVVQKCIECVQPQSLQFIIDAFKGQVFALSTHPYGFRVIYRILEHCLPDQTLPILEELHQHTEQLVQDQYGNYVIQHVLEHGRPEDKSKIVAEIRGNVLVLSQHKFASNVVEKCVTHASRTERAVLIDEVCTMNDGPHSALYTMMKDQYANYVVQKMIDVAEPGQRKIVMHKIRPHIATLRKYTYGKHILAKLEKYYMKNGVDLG
Sequence of PUM1 PUF domain R5-FHE (Q14671 828-1176 C1007F/R1008H/Q1011E): as the sequence (Q14671 828-1176 C1007F/Q1011Y) above, with R181H, Y184E counted along it

For “GGCUAGAACUAGUGGAUCCCCCGGCGCCCGGCGGCUCGAGCCCGGGUAAGUGUAAGUAGUCUGCAUGCCGCCGGGCGCCAUGCCUGCAGGUCGACUCUAGAAAACAUG”, the binding signal (PUM1 PUF domain R3-WWV) was 4.18 log2 enrichment (interaction score), the binding signal (PUM1 PUF domain R3-YWG) was 6.77 log2 enrichment (interaction score) and the binding signal (PUM1 PUF domain R3-LFM) was 5.47 log2 enrichment (interaction score).
For “GGCUAGAACUAGUGGAUCCCCCGGCGCCCGGCGGCUCGAGCCCGGGUAAGUGUAAAUCGUCUGCAUGCCGCCGGGCGCCAUGCCUGCAGGUCGACUCUAGAAAACAUG”, the binding signal (PUM1 PUF domain R1-YPR) was 3.29 log2 enrichment (interaction score).
With “GGCUAGAACUAGUGGAUCCCCCGGCGCCCGGCGGCUCGAGCCCGGGUAAGUGUAAAGAGUCUGCAUGCCGCCGGGCGCCAUGCCUGCAGGUCGACUCUAGAAAACAUG” the binding signal (PUM1 PUF domain R2-RRQ) was 3.28 log2 enrichment (interaction score).
In the case of “GGCUAGAACUAGUGGAUCCCCCGGCGCCCGGCGGCUCGAGCCCGGGUAAGUCUAAAUAGUCUGCAUGCCGCCGGGCGCCAUGCCUGCAGGUCGACUCUAGAAAACAUG”, the binding signal (PUM1 PUF domain R7-RVQ) is reported as 1.92 log2 enrichment (interaction score).
In the case of “GGCUAGAACUAGUGGAUCCCCCGGCGCCCGGCGGCUCGAGCCCGGGUAAGUGUGAAUAGUCUGCAUGCCGCCGGGCGCCAUGCCUGCAGGUCGACUCUAGAAAACAUG”, the binding signal (PUM1 PUF domain R5-GRG) is reported as 3.07 log2 enrichment (interaction score).
With “GGCUAGAACUAGUGGAUCCCCCGGCGCCCGGCGGCUCGAGCCCGGGUAAGUGUUAAUAGUCUGCAUGCCGCCGGGCGCCAUGCCUGCAGGUCGACUCUAGAAAACAUG” the binding signal (PUM1 PUF domain R5-DGA) was 2.6 log2 enrichment (interaction score), the binding signal (PUM1 PUF domain R5-GRG) was 3.72 log2 enrichment (interaction score) and the binding signal (PUM1 PUF domain R5-HLK) was 3.05 log2 enrichment (interaction score). The binding signal (PUM1 PUF domain R5-RAA) was 1.06 log2 enrichment (interaction score).
For “GGCUAGAACUAGUGGAUCCCCCGGCGCCCGGCGGCUCGAGCCCGGGUAAGUGCAAAUAGUCUGCAUGCCGCCGGGCGCCAUGCCUGCAGGUCGACUCUAGAAAACAUG”, the binding signal (PUM1 PUF domain R6-MYR) was 2.56 log2 enrichment (interaction score).
In the case of “GGCUAGAACUAGUGGAUCCCCCGGCGCCCGGCGGCUCGAGCCCGGGUAAGUUUAAAUAGUCUGCAUGCCGCCGGGCGCCAUGCCUGCAGGUCGACUCUAGAAAACAUG”, the binding signal (PUM1 PUF domain R7-RCG) is reported as 2.43 log2 enrichment (interaction score) and the binding signal (PUM1 PUF domain R7-RVQ) is reported as 3.81 log2 enrichment (interaction score).
“GGCUAGAACUAGUGGAUCCCCCGGCGCCCGGCGGCUCGAGCCCGGGUAAGUGUAAAUAGUCUGCAUGCCGCCGGGCGCCAUGCCUGCAGGUCGACUCUAGAAAACAUG” was tested, and the binding signal (PUM1 PUF domain R6-SYA) was 2.48 log2 enrichment (interaction score), the binding signal (PUM1 PUF domain R8-SWS) was 2.46 log2 enrichment (interaction score) and the binding signal (PUM1 PUF domain R5-GRG) was 3.08 log2 enrichment (interaction score). The binding signal (PUM1 PUF domain R3-VRT) was 3.97 log2 enrichment (interaction score), the binding signal (PUM1 PUF domain R3-YWG) was 4.94 log2 enrichment (interaction score) and the binding signal (PUM1 PUF domain R3-FWA) was 4.55 log2 enrichment (interaction score). The binding signal (PUM1 PUF domain R3-KRG) was 2.15 log2 enrichment (interaction score), the binding signal (PUM1 PUF domain R4-CYG) was 7.43 log2 enrichment (interaction score) and the binding signal (PUM1 PUF domain R6-MYR) was 6.42 log2 enrichment (interaction score).
With “GGCUAGAACUAGUGGAUCCCCCGGCGCCCGGCGGCUCGAGCCCGGGUAAGUGUAAUUAGUCUGCAUGCCGCCGGGCGCCAUGCCUGCAGGUCGACUCUAGAAAACAUG” the binding signal (PUM1 PUF domain R3-WWV) was 2.73 log2 enrichment (interaction score), the binding signal (PUM1 PUF domain R3-YWG) was 4.54 log2 enrichment (interaction score) and the binding signal (PUM1 PUF domain R3-FWA) was 5.26 log2 enrichment (interaction score). The binding signal (PUM1 PUF domain R3-KRG) was 2.07 log2 enrichment (interaction score).
In the case of “GGCUAGAACUAGUGGAUCCCCCGGCGCCCGGCGGCUCGAGCCCGGGUAAGUGUAAAUUGUCUGCAUGCCGCCGGGCGCCAUGCCUGCAGGUCGACUCUAGAAAACAUG”, the binding signal (PUM1 PUF domain R1-YPR) is reported as 5.44 log2 enrichment (interaction score).
“GGCUAGAACUAGUGGAUCCCCCGGCGCCCGGCGGCUCGAGCCCGGGUAAGCGUAAAUAGUCUGCAUGCCGCCGGGCGCCAUGCCUGCAGGUCGACUCUAGAAAACAUG” was tested, and the binding signal (PUM1 PUF domain R8-SWS) was 2.67 log2 enrichment (interaction score).
In the case of “GGCUAGAACUAGUGGAUCCCCCGGCGCCCGGCGGCUCGAGCCCGGGUAAGUGUCAAUAGUCUGCAUGCCGCCGGGCGCCAUGCCUGCAGGUCGACUCUAGAAAACAUG”, the binding signal (PUM1 PUF domain R5-GRG) is reported as 0.84 log2 enrichment (interaction score), the binding signal (PUM1 PUF domain R5-FRY) is reported as 2.31 log2 enrichment (interaction score) and the binding signal (PUM1 PUF domain R5-FHE) is reported as 4.41 log2 enrichment (interaction score). For the same sequence, the binding signal (PUM1 PUF domain R5-RAA) was 2.68 log2 enrichment (interaction score).
